ELG1 genotoxic = qHTS screen for small molecules that induce genotoxicity in human embryonic kidney (HEK293T) cells expressing luciferase-tagged ELG1 | AID 504466, 2011 | actives 1.3% (n = 330,000) | HEK293T ELG1-luciferase reporter, luminescence, 16 h | Potency, µM (top dose mostly 46 µM), without a hit: at the highest dose activity change, positive = activation, hits mostly activators; also: % of control where 0% means no effect; nearly all actives have a fitted effect of over 60% in size
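Reporter readout depends on ELG1 protein level, which increases with genetic stress. After 16 hr compound exposure at 37 °C, luciferase activity was quantified using ONE-Glo.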
Rab9 promoter act = qHTS Assay for Rab9 Promoter Activators; actives 2.8% (n = 320,000); Potency, µM (highest dose often 9.22 µM), for inactives: at the highest dose activation, negative = inhibition, usual class: activators; Huh7 Rab9 promoter-luciferase reporter, luminescence, 24 h; AID 485297, 2010; also: % of control where 0% means no effect; nearly all actives have a fitted effect of over 60% in size
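Stable Rab9-luc Huh7, 1500 cells/well, 2 h settle; cmpd in DMSO, 24 h, 37 °C/5% CO2; luciferase reagent 10 min RT; luminescence.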
SMN2 splice up = qHTS Assay for Enhancers of SMN2 Splice Variant Expression; HEK293 SMN2-luciferase splicing reporter, luminescence, 30-36 h; Potency, µM (titrated, usually from 46.1 µM), for the others: at the highest dose activity change, positive = activation, usual class: activators; actives 2.8% (n = 210,000); AID 1458, 2008; also: % of control where 0% means no effect; nearly all actives have a fitted effect of over 55% in size
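HEK293 cells carry an SMN2 minigene-luciferase reporter in which exon 7 inclusion puts luciferase in frame. Cells were seeded at 2000 cells/well, attached for 10-12 hours, then exposed to compounds for 30-36 hours at 37C before ONE-Glo luminescence.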
FLuc counter = qHTS profiling assay for firefly luciferase inhibitor/activator using purifed enzyme and Km concentrations of substrates (counterscreen for miR-21 project); Luciferin 4-monooxygenase (Photinus pyralis), P08659; purified FLuc, Km substrates, luminescence inhibition; Potency, µM (doses to about 57.5 µM), without a hit: top-dose activity change, negative = inhibition, usual class: inhibitors; actives 6.9% (n = 360,000);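 also: plate controls were vehicle for no effect and reference inhibitor for full effect; nearly all actives have a fitted effect of over 55% in size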
Target sequence (P08659 whole entry, looked up): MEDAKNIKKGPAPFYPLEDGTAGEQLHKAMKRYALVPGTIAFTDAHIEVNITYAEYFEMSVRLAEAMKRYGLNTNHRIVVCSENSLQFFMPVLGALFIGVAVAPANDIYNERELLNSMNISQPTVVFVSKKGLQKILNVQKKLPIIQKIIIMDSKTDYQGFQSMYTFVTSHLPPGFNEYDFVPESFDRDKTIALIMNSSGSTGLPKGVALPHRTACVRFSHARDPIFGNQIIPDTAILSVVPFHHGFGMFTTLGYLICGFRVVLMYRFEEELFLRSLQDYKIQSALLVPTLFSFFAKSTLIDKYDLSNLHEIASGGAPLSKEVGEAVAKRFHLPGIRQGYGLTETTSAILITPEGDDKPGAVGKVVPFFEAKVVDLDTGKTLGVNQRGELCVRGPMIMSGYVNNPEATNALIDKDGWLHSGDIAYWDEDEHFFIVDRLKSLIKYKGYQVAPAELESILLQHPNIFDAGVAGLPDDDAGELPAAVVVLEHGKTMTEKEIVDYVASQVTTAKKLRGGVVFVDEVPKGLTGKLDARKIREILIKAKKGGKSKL
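Purified P. pyralis luciferase (10nM final) with 10uM D-luciferin and 10uM ATP (Km levels) in 50mM Tris acetate pH 7.5, 10mM Mg acetate, 0.01% Tween-20, 0.05% BSA; qHTS 6-point titration, ~60 µM downward; luminescence read.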
NPC1 prom act = qHTS Assay for NPC1 Promoter Activators; actives 2.4% (n = 320,000); Huh7 NPC1 promoter luciferase reporter, 24 h; Potency, µM (series often up to 9.22 µM), without a hit: top-dose activation, hits mostly activators; also: % of control where 0% means no effect; nearly all actives have a fitted effect of over 60% in size
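Stably transfected Huh7 (NPC1 promoter→luciferase), 1500 cells/well in Opti-MEM + 10% FBS, 2 h settle, then compound 24 h at 37 °C. Luminescence after 10 min with Amplite reagent.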
An asterisk follows results filed as active; ? = inconclusive; nt = no result given. This is a sample that favours compounds with a hit; in the whole collection about 7.4% have one here. Calls follow the shape of the dose curve; as a rule, active = well fitted curve in the direction sought with a large enough effect; inconclusive = small, poorly fitted or top-dose-only effect, or another doubt; inactive = no such curve, though single readings can be large; an effect the other way counts as inactive or inconclusive. Potency is read from the fitted curve at half-maximal effect.

SMILES	ELG1 genotoxic	Rab9 promoter act	SMN2 splice up	FLuc counter	NPC1 prom act
O=C(COC(=O)C12CC3CC(CC(O)(C3)C1)C2)Nc1ccc(Br)cc1F	?	3.5µM*	nt	nt	?
CS(=O)(=O)NCCNc1ccc(C(F)(F)F)cc1[N+](=O)[O-]	0%	-7%	2%	1%	-2%
COc1cc(/C=N/NC(=O)CSc2ccccn2)ccc1OC(C)C	?	?	nt	4.3µM*	12%
Cc1ccc2cc(CCNC(=O)c3cccs3)c(=O)[nH]c2c1C	?	2.8µM*	10µM*	5.4µM*	2.8µM*
Cc1ccc(N/N=C/c2ccc3c(c2)OCCO3)cc1Cl	?	4%	20µM*	24µM*	12%
CCOc1ccc(N2C(=O)S/C(=C\c3cccn3C)C2=O)cc1	11%	29%	?	-4%	12%
COc1cc(CC(=O)OCC(=O)NC2CCCCC2C)cc(OC)c1OC (configuration not stated)	1%	6%	nt	-1%	1%
COc1ccc(C(=O)CCC(=O)Nc2ccc(F)cc2F)cc1	nt	nt	nt	-10%	nt
COc1cccc(NC(=O)c2cc(-c3ccccn3)nc3ccccc23)c1	-9%	3%	nt	-19%	-3%
Nc1c(-c2ccc(Cl)cc2)nnn1-c1ccccc1	?	2.2µM*	nt	?	3.2µM*
COc1ccc(NC(=O)c2oc3ccccc3c2NC(=O)C2CCCO2)cc1OC (configuration not stated)	0%	?	?	?	24%
CCOc1ccccc1CN1CCc2nc(N3CCN(c4ccccc4F)CC3)ncc2C1	nt	nt	nt	0%	nt
Cc1c(CC(=O)O)c(=O)oc2cc(OCc3ccc(F)cc3Cl)ccc12	6%	3%	nt	17µM*	-1%
O=C(CSc1nnc2ccccn12)N1CCc2ccccc21	?	3.2µM*	13µM*	13µM*	2.8µM*
COc1ccc(Cn2c(-c3ccc(Br)cc3)c[n+]3ccccc23)cc1	17%	9%	11µM*	11µM*	1%
CC/C(=N\Nc1ccc([N+](=O)[O-])cc1[N+](=O)[O-])c1ccc(O)cc1	-1%	-2%	nt	-1%	0%
CCc1nnc(NC(=O)c2oc3cc(C)c(C)cc3c2C)s1	9%	6%	?	-1%	16%
O=C(O)/C=C/c1ccc(S(=O)(=O)Nc2ccccc2C(=O)Nc2ccc(F)cc2)cc1	8%	2%	nt	12µM*	-1%
Cc1ccccc1Cn1nnc(-c2ccc(F)cc2)n1	3%	1%	nt	-13%	1%
CCOC(=O)Cn1c(S(=O)(=O)Cc2cccc(F)c2)nc(-c2ccccc2)c1-c1ccccc1	-8%	0%	46%	4%	-5%
COc1ccc(/C=C2/N=C(c3cccs3)OC2=O)cc1OC(C)C	-11%	0%	12%	6.7µM*	2%
Fc1ccccc1NC(=S)Nc1ccc(Br)cc1	0%	2%	nt	?	-4%
COc1ccccc1-c1noc(COC(=O)c2ccc(Br)o2)n1	5%	-3%	nt	1%	-4%
Cc1ccc(C2CCN(C(=O)Nc3ccc(C)c(C)c3)C2)cc1 (configuration not stated)	nt	nt	nt	12µM*	nt
CN(CC(=O)N1CCCCCC1)S(=O)(=O)c1ccccc1	?	?	nt	?	3.2µM*
SMILES	ELG1 genotoxic	Rab9 promoter act	SMN2 splice up	FLuc counter	NPC1 prom act
COc1ccc(OCc2cc(C(=O)N3CCOCC3)no2)c(Cl)c1	18µM*	1.4µM*	nt	6.7µM*	1.6µM*
Cc1ccc(NC(=O)c2ccc3c(O)c(S(=O)(=O)c4ccccc4)c(=O)[nH]c3c2)cc1Cl	nt	nt	nt	11µM*	nt
Cc1ccc(NC(=O)COC(=O)C2=COCCO2)cc1	8%	2%	-5%	?	-3%
O=c1[nH]c(SCc2ccc(Cl)cc2)nc2ccsc12	11%	?	?	6µM*	30%
CCOC(=O)c1c(S(=O)(=O)N2CCCC(C(=O)Nc3ccc(C)cn3)C2)c(C)n(C)c1C (configuration not stated)	0%	-7%	nt	-2%	1%
O=C(CN1CCN(CC(=O)Nc2cccc(F)c2)CC1)NCC1(N2CCOCC2)CCCCC1	-1%	1%	nt	-1%	1%
Cc1ccc(C(=O)Oc2oc(-c3ccco3)nc2C=Nc2ccc(Cl)cc2)cc1	?	3.2µM*	14µM*	4.8µM*	1.8µM*
CCc1ccc(-n2nc3ccc(NC(=O)c4cc5ccccc5o4)cc3n2)cc1	nt	nt	-2%	0%	nt
CC(C)Oc1cccc(C2NC(=O)c3ccccc3O2)c1 (configuration not stated)	4%	3%	nt	17µM*	5%
Fc1ccccc1CSCc1nc2ccccc2[nH]1	?	2.8µM*	10µM*	17µM*	4µM*
COc1ccc2c(=O)cc(-c3ccccc3F)oc2c1	?	?	nt	21µM*	?
Cc1ccc2nc(N3CCOCC3)c(C=O)cc2c1	?	13%	nt	21µM*	23%
O=C(N/N=C/c1ccc2c(c1)OCO2)c1sc2cc(Cl)ccc2c1Cl	6%	-5%	5%	?	0%
O=C1CCC(/C=C/c2ccccc2)=NN1	16%	9%	11%	-13%	-15%
COc1cccc(C(=O)NOCc2ccccc2)c1OC	?	?	nt	27µM*	?
Cc1ccc(N(C)S(=O)(=O)c2ccc3[nH]c(=O)ccc3c2)cc1	nt	nt	nt	8.5µM*	nt
Cc1csc(Nc2ccc(Cl)cc2)n1	?	?	?	12µM*	?
O=C(Nc1nccs1)C1CC(=O)N(c2ccc(Cl)cc2)C1 (configuration not stated)	-6%	-7%	-4%	4%	0%
O=[N+]([O-])c1cccc2ccc(/C=C/c3ccc(F)cc3)nc12	25%	1%	?	8.5µM*	20%
Cc1ccc(NC(=O)OCc2cccs2)cc1	2.9µM*	1.1µM*	nt	5.4µM*	1.6µM*
O=C(N/N=C/c1ccccn1)c1sc2ccccc2c1Cl	?	-1%	nt	9.5µM*	-1%
c1cc2c(cc1Nc1nc(-c3ccc4c(c3)OCO4)cs1)OCCO2	?	2.8µM*	4µM*	4.3µM*	3.2µM*
COc1ccc2nc(NC(=O)CSc3nnc(C)n3N)sc2c1	7.3µM*	0.5µM*	nt	3µM*	1.6µM*
Nc1nc(SCc2ccccc2)ns1	18µM*	?	13µM*	?	28%
CC(/C=C1\SC(=S)N(NC(=O)c2ccc(O)cc2)C1=O)=C\c1ccccc1	-1%	3%	?	?	7%
O=C(OCC(=O)N1CCCC1=O)C1CCN(S(=O)(=O)c2ccc(Cl)c(C(F)(F)F)c2)CC1	2%	-2%	nt	?	-3%
Cc1cccc(C(=O)OCC(=O)c2ccc3c(c2)OCO3)c1O	2.6µM*	1.4µM*	nt	0.38µM*	0.45µM*
Cc1ccc2nc(-c3ccc(NC(=O)CN(c4ccccc4C)S(C)(=O)=O)cc3)sc2c1	?	3.2µM*	11µM*	2.4µM*	?
COC(=O)Cc1ccc(O)c(N)c1	0%	-2%	2%	-17%	-1%
O=C(N/N=C/c1cccnc1)c1ccccc1	10%	11%	nt	?	16%

Assay outcomes deposited in PubChem by National Center for Advancing Translational Sciences (NCATS).
